# In all, about 33,000 sequences were measured (“E-score (-0.5 to 0.5)”: median about -0.017, highest 2% from about 0.3 on). The full list was thinned out, with the highest values kept by preference.
# Biological target: T1, Sut1 (UniProt P53032)
# T1 sequence: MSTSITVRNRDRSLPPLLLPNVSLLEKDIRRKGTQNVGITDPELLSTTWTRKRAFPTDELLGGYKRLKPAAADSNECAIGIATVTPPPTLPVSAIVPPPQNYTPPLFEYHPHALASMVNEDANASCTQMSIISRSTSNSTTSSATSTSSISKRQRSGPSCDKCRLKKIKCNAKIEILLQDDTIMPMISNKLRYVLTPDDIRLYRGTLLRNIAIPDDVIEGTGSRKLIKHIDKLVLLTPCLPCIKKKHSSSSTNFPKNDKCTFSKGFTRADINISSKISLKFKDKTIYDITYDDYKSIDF
# Assay: PBM E-score (8-mer binding enrichment) (E-score (-0.5 to 0.5)); higher = stronger / more preferred TF binding
# Details: protein concentration: 200 nM; construct: GST-full length
# Method: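 Universal 'all 10-mer' protein binding microarrays (Agilent AMADID 015681) probed with GST-tagged S. cerevisiae TFs (full-length or DBD) made by in vitro transcription/translation (PURExpress), about 100-200 nM. Bound TF was detected with fluorescent anti-GST. Each ungapped 8-mer (which stands for itself and its reverse complement) is scored by the PBM enrichment score (E-score), a modified Wilcoxon-Mann-Whitney statistic from -0.5 to +0.5, computed with the Universal PBM Analysis Suite. Scale: above 0.35 generally sequence-specific binding.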
row,Sequence,PBM E-score
1,AGCTCCTG,-0.238
2,AGACGGAA,0.0433
3,ATTTCGAG,0.164
4,CGACGGGC,-0.197
5,CCTCCGTA,0.0232
6,ACCCGGAC,0.323
7,AGGAGTAC,-0.106
8,AACCGGCC,-0.0986
9,CCGGAATC,0.326
10,CGACTTCA,0.136
11,GATTAAAC,0.114
12,ACGGACTG,0.22
13,AGCTCCTC,-0.098
14,CATCTCCG,0.478
15,AAATATAA,0.273
16,TCCTTCCA,-0.243
17,CTTAGTCC,0.113
18,CTATCAAC,0.208
19,ACAGAACG,-0.0202
20,ACAGCATG,-0.124
21,GAACCGTA,-0.234
22,CTACGGAA,0.0897
23,ACTTCGGA,0.397
24,GAAAGTCA,0.049
25,AAGCTTAT,0.0714

row,Sequence,PBM E-score
1,ACTGGACT,-0.107
2,CGGAGCAA,0.311
3,CTCGGAAC,0.182
4,AGCCCATA,-0.137
5,GGCGAGCC,-0.157
6,CACCCTAC,-0.161
7,GACTCCAC,0.0104
8,AGGATTTG,0.0444
9,ACAGTCTC,-0.112
10,CCGACTCA,0.0266
11,GATATATA,0.247
12,TGATATAA,0.222
13,CAGTATTA,0.0764
14,TGCCTACA,-0.15
15,ACACTGGT,-0.102
16,CCGGAGCC,0.396
17,ACTCCGCG,0.476
18,ATCAGTTA,0.204
19,TAACGGAA,0.309
20,GTCCGGTA,0.373
21,ATCTCGGA,0.368
22,AAGATTCA,0.137
23,GTATACAA,0.179
24,TCATACAA,0.304
25,CCCCGGCA,0.0139

row,Sequence,PBM E-score
1,CACAAAGG,-0.0165
2,CTATCGGA,0.337
3,GAGAATGC,0.0169
4,GCTATCAA,0.119
5,ATTACTCC,0.318
6,TCCAGAGA,-0.187
7,ACAGTCCC,-0.2
8,TCACGGAA,0.238
9,CTCCGTCC,0.307
10,CTAGCGCA,-0.174
11,AGCCGGAA,0.233
12,ACAGTCAC,-0.176
13,AGACTTAA,-0.137
14,CTATATAG,0.0328
15,CTGCCAAA,-0.0297
16,GACCTTCC,0.0118
17,CAACCCCC,-0.266
18,ATCCGATC,0.18
19,GACTGATA,0.0856
20,ACAGTTCG,0.183
21,CAGTACGA,-0.0772
22,CTATAACC,-0.00144
23,GTAAGAAC,0.215
24,TAAAAATA,0.249
25,AATGCTTG,-0.238

row,Sequence,PBM E-score
1,CGTGAAGA,-0.026
2,ATTCCGGG,0.295
3,CAATTATA,0.164
4,GCTATAAA,0.194
5,CGAACTCC,0.391
6,ATGACGTA,0.0909
7,CAGTGGTC,-0.165
8,CCAAACAC,-0.00595
9,GATCGGAA,0.159
10,CCCTCCGG,0.00905
11,GGACCGGA,0.34
12,AATAATAG,0.157
13,ATGGCCTA,-0.0487
14,AAGGTCTA,-0.127
15,CGCTGCGA,-0.153
16,GAGCTGAA,0.01
17,AGAGCACA,-0.0607
18,GAAACTTC,0.0956
19,CGGAGTAG,0.49
20,ATCAATTG,0.197
21,CTACCAAC,0.0725
22,ATCCAGAC,-0.0133
23,ATGTGGGG,-0.203
24,ACATACTA,0.15
25,GATTATAA,0.154

row,Sequence,PBM E-score
1,TTAATTAA,0.0737
2,ATACAAAC,0.298
3,CCAGTCCG,0.222
4,GCCGGCAA,0.144
5,AGTACGGC,-0.0481
6,CATAACAA,0.179
7,AAGGGTCT,-0.114
8,AACTAAAG,0.195
9,CTTGAGAA,-0.0815
10,GAGTGGTA,-0.0154
11,CCGGGCCG,0.155
12,TAATCGTA,0.0634
13,AAACTAAT,0.292
14,CTAAATTA,0.24
15,ATTATTAG,0.144
16,GATTATTA,0.229
17,TAATTAGA,0.218
18,TATAACAA,0.319
19,GAAAGGGC,0.00203
20,GGCTTTAC,0.113
21,AGAGGGGG,-0.322
22,GAAACGCA,0.026
23,GAATTATC,0.0676
24,AATATACT,0.277
25,ATAAGTCG,0.0862

row,Sequence,PBM E-score
1,ATTTATTA,0.269
2,ACAGACAA,0.294
3,GTCCGAGA,0.428
4,GATTCCGA,0.337
5,AATTATTC,0.317
6,GCTCCCTA,-0.123
7,AGCTCCTA,-0.173
8,TGTTTTAA,0.253
9,CACTAACG,-0.17
10,GAAACTCA,0.0707
11,GACTAATA,0.196
12,CCGGAACC,0.185
13,AATGTATA,0.298
14,CATCGGAG,0.435
15,CTCCGATA,0.432
16,AATTTAAT,0.317
17,CCCAAACA,0.00961
18,CCAACTCG,-0.141
19,CACCGAAG,0.157
20,ACCTCGGA,0.404
21,CCCCGGCG,-0.00882
22,ATAATATA,0.301
23,TCGATCAA,-0.00575
24,ACTCGGAT,0.0613
25,ATACAATC,0.236

row,Sequence,PBM E-score
1,GACTCGGA,0.33
2,AGGAAAGG,-0.294
3,ACGGGTGA,-0.0761
4,CGAACTCG,-0.0661
5,ATATATAG,0.329
6,TCCGAGAA,0.407
7,TCACCGAA,0.155
8,GAGCCGGA,0.254
9,GACGGAGA,0.277
10,ATATATAA,0.351
11,GACTATGC,0.0066
12,ACAAATAT,0.339
13,GTCCGAAC,0.397
14,ACTTATAT,0.325
15,ATCACGGA,0.402
16,AGAGCGCG,-0.155
17,GCGACTCC,0.119
18,TAATCGCA,-0.0128
19,CATCGGGG,-0.00411
20,GGCGGAGA,0.23
21,TACTCGCA,0.0383
22,AAGCAGAG,-0.037
23,CTTCGGTA,0.0563
24,CCGGAGCG,0.234
25,ACCTCCGC,-0.104

# Source: the supplement of paper PMC3334620
